Shown are actives, neighbours in structure and some others; about 7.3% of the full set was active somewhere.
KinaseGlo FLuc – counter-screen: inhibitors of Kinase-Glo firefly luciferase; Q27757; Kinase-Glo luciferase, ATP luminescence, 8 min; Potency, µM (doses to about 38.3 µM), most hits filed as inhibitors; hit rate 0.28% among 200,000; AID 1379; further: nearly all actives have a fitted effect of over 60% in size
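Luminescence was the read-out, taken after 8-minute incubation at ambient temperature. Luciferase turned over luciferin with 10 uM ATP in imidazole pH 7.2 buffer containing KCl, MgCl2, Tween 20 and BSA.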
Rab9 promoter act – activators of Rab9 promoter; AID 485297; Potency, µM (series often up to 9.22 µM), hits mostly activators; Huh7 Rab9 promoter-luciferase reporter, luminescence, 24 h; hit rate 2.8% among 320,000; further: nearly all actives have a fitted effect of over 60% in size
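Using Huh7 cells stably transfected with Rab9 promoter–luciferase, compounds were incubated 24 h at 37 °C, 5% CO2; luciferase luminescence was read 10 min after reagent addition.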
NPC1 prom act – activators of NPC1 promoter; Huh7 NPC1 promoter luciferase reporter, 24 h; Potency, µM (series often up to 9.22 µM), usual class: activators; hit rate 2.4% among 320,000; AID 485313; further: nearly all actives have a fitted effect of over 60% in size
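Luciferase expression driven by the NPC1 promoter was measured in stably transfected Huh7 cells after a 24 h compound incubation, using a luciferase reagent and a luminescence read.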
SMN2 splice up – SMN2 splice variant enhancement. HEK293 SMN2-luciferase splicing reporter, luminescence, 30-36 h. Potency, µM (series often up to 46.1 µM), hits mostly activators. hit rate 2.8% among 210,000; further: nearly all actives have a fitted effect of over 55% in size
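qHTS luciferase splicing reporter: luminescence rises when SMN2 exon 7 is included in transfected HEK293 cells. Compound exposure lasted 30-36 h at 37C, with 4.5 mM final sodium butyrate as control, followed by a ONE-Glo read.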
FLuc modulator – counter-screen for miR-21 project: firefly luciferase inhibitors or activators; AID 588342; purified FLuc, Km substrates, luminescence inhibition; hit rate 6.9% among 360,000; Potency, µM (highest dose often 57.5 µM), usual class: inhibitors; further: nearly all actives have a fitted effect of over 55% in size
Target sequence (P08659 whole entry, looked up): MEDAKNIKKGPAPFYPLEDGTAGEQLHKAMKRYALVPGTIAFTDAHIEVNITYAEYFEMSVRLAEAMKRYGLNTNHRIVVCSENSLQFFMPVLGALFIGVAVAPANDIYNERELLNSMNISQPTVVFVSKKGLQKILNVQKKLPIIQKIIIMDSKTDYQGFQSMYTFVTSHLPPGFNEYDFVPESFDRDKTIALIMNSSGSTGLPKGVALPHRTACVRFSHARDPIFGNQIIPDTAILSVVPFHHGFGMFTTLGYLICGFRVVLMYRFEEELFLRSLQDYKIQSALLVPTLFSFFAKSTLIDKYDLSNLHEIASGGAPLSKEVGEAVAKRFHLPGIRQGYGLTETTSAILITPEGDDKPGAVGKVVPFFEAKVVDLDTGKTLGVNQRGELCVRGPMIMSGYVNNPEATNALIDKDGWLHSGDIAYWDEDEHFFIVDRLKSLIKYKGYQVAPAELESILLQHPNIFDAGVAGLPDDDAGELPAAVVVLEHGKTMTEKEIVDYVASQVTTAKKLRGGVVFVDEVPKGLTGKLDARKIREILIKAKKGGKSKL
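Biochemical qHTS of compounds, final roughly 60 µM downward over six points, against 10 nM purified firefly luciferase using Km concentrations of substrates (10 uM D-luciferin, 10 uM ATP) in Tris acetate pH 7.5 buffer; luminescence output.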
ELG1 genotoxic – inducers of genotoxicity in HEK293T ELG1-luciferase cells; HEK293T ELG1-luciferase reporter, luminescence, 16 h; Potency, µM (titrated, usually from 46 µM), most hits filed as activators; hit rate 1.3% among 330,000; AID 504466; further: nearly all actives have a fitted effect of over 60% in size
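Quantitative HTS format in 1536-well plates. HEK293T ELG1-luciferase reporter cells receive test compound and are incubated 16 hr at 37 °C, 5% CO2; ONE-Glo added, 30 min room temperature, then luminescence read.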
A number is an active result; n = inactive; u = inconclusive; x = no result shown; [ ] = remark or other dose. The call rests on the fitted dose curve; in most records, active means well fitted curve in the direction sought with a large enough effect; inconclusive means small, poorly fitted or top-dose-only effect, or another doubt; inactive means no such curve, though single readings can be large; an effect the other way counts as inactive or inconclusive.

SMILES	KinaseGlo FLuc	Rab9 promoter act	NPC1 prom act	SMN2 splice up	FLuc modulator	ELG1 genotoxic
CC(C)N=c1scc(-c2ccco2)n1/N=C/c1ccc(O)c(O)c1	n	n	n	u	9.53µM	u
O=C(/C=C/c1cccc([N+](=O)[O-])c1)c1ccc2c(c1)OCCO2	n	n	n	n[1.84 µM]	u	u
COc1ccc(-c2nc(C)c(C(C)=O)n2O)cc1[N+](=O)[O-]	u	n	n	n	17µM	n
COc1ccc(/C=N/NC(=O)c2ccccc2O)cc1Cn1nnc2ccccc21	x	n	n	x	21µM	n
CCc1cccc(C)c1NC(=O)c1cc2ccccc2o1	x	x	x	n	n	x
COC(=O)c1ccc2[nH]c3c(c2c1)CC(C)CC3 (configuration not stated)	x	n	n	x	12µM	u
C=C(C)CSc1nc2sc3c(c2c(=O)n1-c1ccccc1)CCC(C)C3 (configuration not stated)	x	x	x	n	n	x
CCCCN(C(=O)CSc1nnnn1C)c1c(N)n(Cc2ccccc2)c(=O)[nH]c1=O	x	n	n	x	n	n
CC(C)Oc1ccc(CCC(=O)NNC(=O)c2ccccc2C(=O)O)cc1	x	n	n	x	n	n
Cc1cccc(-c2nc3scc(CCNS(=O)(=O)c4ccc(F)cc4C)n3n2)c1	x	x	x	x	n	x
Cc1cc(NCc2ccccn2)n2ncc(-c3ccc(Cl)cc3)c2n1	x	u	u	x	11µM	n
Cc1cc(NCCCN2CCOCC2)n2ncc(-c3ccccc3)c2n1	n	0.71µM	1µM	16µM	7.6µM	9.2µM
CC(C)(C)OC(=O)N1CCC(c2c(C(=O)NCc3ccco3)cnn2-c2ccccc2)CC1	x	x	x	x	n	x
Cc1ccccc1C(=O)Nc1ccc2c(c1)C(=O)NC2=O	x	n	n	x	n	n
Nc1nc(CN2CCCCCC2)nc(Nc2ccccc2)n1	n	n	n	n	n	n
CCCCc1nc2c(c3c1C[C@H](C)OC3)CN(C(=O)Cc1cccs1)CC2	n[7.66 µM]	x	x	n[9.22 µM]	x	x
COC(=O)c1ccccc1NC(=O)N1CCc2ccc(NC(=O)c3ccccn3)cc2C1	x	n	n	x	n	n
Cc1ccc(NC(=S)NC(=O)c2sc3ccccc3c2Cl)c(C(=O)O)c1	n	n	n	n	26.9µM	n
Clc1ccc(CSc2nnc(-c3ccc4c(c3)OCO4)o2)cc1	n	n	n	n	u	n
COc1ccc(Cn2cc(S(=O)(=O)c3ccc(C)cc3)c(=O)c3cc(F)ccc32)cc1	x	x	x	n	n	x
N/C(=N\OC(=O)CC1CCCCC1)c1ccccn1	n	n	n	n	0.6µM	u
Cc1cccc(NC(=O)c2ccc(N(C)C3CCCCC3)c([N+](=O)[O-])c2)n1	n	n	n	n	11µM	n
Cc1cccc(-c2nnc(-c3ccccc3)o2)c1	n	u	u	11.2µM	9.53µM	8.2µM
COc1ccc(N/C=C2/CCCCC2=O)cc1	n	u	u	n	15.1µM	n
COc1cccc(/C=N/n2c(N)nc3ccccc32)c1OC	n	u	u	u	12µM	n
SMILES	KinaseGlo FLuc	Rab9 promoter act	NPC1 prom act	SMN2 splice up	FLuc modulator	ELG1 genotoxic
CSc1ccc(-c2nnn(Cc3ccc(C)cc3)n2)cc1	n	u	u	n	10.7µM	u
C/C(=N\Nc1nc(C)cc(-c2ccccc2)n1)c1ccc(F)cc1	x	n	n	x	u	n
O=C(CC(Nc1ccc(Cl)cc1Cl)C(=O)O)c1ccccc1 (configuration not stated)	x	n	n	x	2.7µM	6.5µM
O=c1c2sccc2nc(SCc2cc(=O)n3cc(Br)ccc3n2)n1Cc1ccccn1	n	4.5µM	u	u	n	u
Nc1ccc2c(c1)COC2=O	n	n	n	n	17µM	n
CCOc1ccc(-c2cccc(NS(=O)(=O)c3ccc([N+](=O)[O-])cc3)c2)nn1	x	n	n	x	n	n
Cc1ccc(-c2cn(-c3ccccc3)c(=S)[nH]2)cc1C	x	0.126µM	1.12µM	x	12µM	3.26µM
Cc1cc(C)cc(N2C(=O)CSC23C(=O)N(Cc2c(F)cccc2Cl)c2ccccc23)c1 (configuration not stated)	x	x	x	x	n	x
CCOC(=O)Cn1c(=O)n(-c2ccccc2OC)c2nc(-c3ccc(C(C)C)cc3)nc(C(N)=O)c21	x	x	x	x	n	x
Cc1ccccc1Nc1nnc(SCC2CCCCO2)s1 (configuration not stated)	n	2.8µM	0.71µM	11µM	2.4µM	u
Nn1c(CSc2ccccn2)nc2ccccc2c1=O	n	u	3.98µM	11.2µM	19µM	u
C/C(=N/Nc1nc(C)cc(=O)[nH]1)C(=O)O	n[7.66 µM]	x	x	n[9.22 µM]	x	x
COc1ccc(NC(=O)c2ccc(Cl)c(NC(=O)c3ccncc3)c2)cc1	n	n	n	x	u	n
Cc1ccc2c(COC(=O)c3ccc(C)c(C)c3)cc(=O)oc2c1	x	u	n	x	n	n
CC(C)(C)c1ccc(OCc2ccc(C(=O)NN)o2)cc1	x	0.794µM	0.398µM	x	15.1µM	u
Fc1ccc(Cc2cn3cc(-c4ccccc4)nc3s2)cc1	x	x	x	2µM	0.11µM	x
S=C(NCc1ccccn1)Nc1ccc(Br)cc1Cl	n	3.16µM	n	11.2µM	u	u
Fc1ccccc1NC(=S)N/N=C/c1ccccc1Br	n	3.2µM	u	11µM	13µM	4.5µM
O=C(Nc1nc2ccccc2[nH]1)Nc1ccccc1F	x	u	u	x	1.1µM	1.2µM
CC1=Nc2cc(C(=O)NCCc3ccc(Cl)cc3)ccc2Sc2c(C)ccc(C)c21	x	x	x	n	n	x
O=C(Nc1nc2ccsc2c(=O)s1)C1CCC1	x	u	u	x	19µM	u
COc1cccc(NC(=O)c2ccc(C(=O)c3ccccc3)o2)c1	n	u	u	20µM	6.7µM	n
O=c1cc(-c2cccc(F)c2)[nH]c2ccc(Cl)cc12	n	x	x	x	x	x
Cc1nc2ccccn2c1C(=O)NN	x	n	n	x	n	n
COc1cc(/C=C/C(=O)OCC(=O)Nc2ccc3c(c2)OCO3)ccc1O	x	x	x	x	x	n
SMILES	KinaseGlo FLuc	Rab9 promoter act	NPC1 prom act	SMN2 splice up	FLuc modulator	ELG1 genotoxic
[N-]=[N+]=CC(=O)COC(=O)c1ccccc1	n[7.66 µM]	x	x	n[9.22 µM]	x	x
Cc1nn2c(NCc3ccccn3)cc(C(C)C)nc2c1-c1ccccc1	x	n	n	x	n	n
COc1ccc(Cl)cc1NC(=O)Cn1cc2c(n1)CCC(C)C2 (configuration not stated)	x	x	x	n	n	x
O=S(=O)(NCC(c1ccco1)S(=O)(=O)c1ccccc1)c1ccccc1 (configuration not stated)	x	x	x	x	n	x
COc1ccc(-c2csc(NC(=O)c3ccco3)n2)cc1	n	2.2µM	2.8µM	7.9µM	9.5µM	n
Cc1ccc(N2C(=O)C3C(C2=O)N2CCCN2C3c2ccccc2)cc1C (configuration not stated)	n	n	n	n	n	n
O=c1[nH]c(=O)n([C@@H]2O[C@H](CO)[C@@H](O)[C@H]2O)cc1Br	n	x	x	x	x	x
O=C(Nc1nc2ccc(S(=O)(=O)N3CCCC3)cc2s1)c1ccco1	n	n	n	n	u	n
CCc1cc2c(cc3c(=O)n(CC(=O)NCc4cc(Br)ccc4OC)ncn32)s1	x	x	x	u	n	x
